# DT40 TDP1 no CPT: qHTS for Inhibitors of human tyrosyl-DNA phosphodiesterase 1 (TDP1): qHTS in cells in absence of CPT | Potency, µM (series often up to 46.2 µM), most hits filed as inhibitors | 420,000 compounds, 15% hits | AID 686978, 2013 | DT40 Tdp1-/- hTDP1 cells, no CPT, ATP luminescence, 48 h; note: nearly all actives have a fitted effect of over 55% in size
#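 Compound effects on proliferation are scored in DT40 Tdp1-/-;hTDP1 cells in the absence of CPT. ATP levels (CellTiter-Glo luminescence) are recorded after a ≥48 hr, 37 °C incubation.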
# TDP1 block: inhibitors of human tyrosyl-DNA phosphodiesterase TDP1; Q9NUW8; AID 485290; 350,000 compounds, 0.28% hits; recombinant TDP1, AlphaScreen DNA substrate cleavage; Potency, µM (series often up to 130 µM), hits mostly inhibitors; note: nearly all actives have a fitted effect of over 40% in size
# Target sequence (Q9NUW8 whole entry, looked up): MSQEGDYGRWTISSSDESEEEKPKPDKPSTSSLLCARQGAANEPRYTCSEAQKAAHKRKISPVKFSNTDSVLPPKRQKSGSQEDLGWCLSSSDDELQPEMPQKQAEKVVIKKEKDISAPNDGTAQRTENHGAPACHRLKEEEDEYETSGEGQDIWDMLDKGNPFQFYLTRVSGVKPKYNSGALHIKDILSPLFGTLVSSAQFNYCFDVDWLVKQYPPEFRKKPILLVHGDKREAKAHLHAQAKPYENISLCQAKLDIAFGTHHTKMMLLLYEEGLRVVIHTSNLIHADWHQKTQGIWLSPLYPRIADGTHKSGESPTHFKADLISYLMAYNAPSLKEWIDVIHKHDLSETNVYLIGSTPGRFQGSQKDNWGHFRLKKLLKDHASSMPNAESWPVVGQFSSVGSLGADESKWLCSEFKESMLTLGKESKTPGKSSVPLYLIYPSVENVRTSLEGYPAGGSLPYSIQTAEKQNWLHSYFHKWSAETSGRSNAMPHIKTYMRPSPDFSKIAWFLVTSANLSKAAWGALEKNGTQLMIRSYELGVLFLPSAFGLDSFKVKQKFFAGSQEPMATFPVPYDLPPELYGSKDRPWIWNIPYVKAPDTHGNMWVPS
#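 AlphaScreen read-out: signal falls as enzyme removes the 3' tyrosine-FITC from a 5'-biotinylated DNA oligo (15 nM, 5 min, RT). Enzyme was E. coli-made recombinant Tdp1 at 1 nM, exposed to compound for 15 min beforehand; beads 10 ug/ml, 10 min.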
# IL-1B inflam inh: inhibitors of inflammasome signaling (IL-1 beta secretion); THP-1 LPS/ATP IL-1B secretion, AlphaLISA, 16 h; active compounds read low; activity change, % at 57.5 µM; 360,000 compounds, 4.7% hits; AID 743279; in the data active = activity change below about -50%; inconclusive = mostly about -30% to -49%
#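 Secreted IL-1B measured by AlphaLISA bead assay after 16 h compound exposure of THP-1 cells; compounds (final up to 57.5 uM) added 1 h before LPS (250 ng/mL) and ATP (1.25 mM) stimulation; lower signal means less secretion.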
# HepG2 viability: kills HepG2 cells in TGF-b inhibitor counter-screen. HepG2 CAGA-GFP viability, ATP luminescence, 18 h. Potency, µM (highest dose often 46.1 µM), hits mostly cytotoxic. 410,000 compounds, 0.76% hits
#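 HepG2 CAGA-GFP cells (1000/well, DMEM with 1% FBS) received compound, then TGF-beta at 500 pg/mL final, and were incubated 18 hours at 37 degrees C. Viability was read by CellTiter-Glo luminescence. Media-only wells were set as complete cell-killing and DMSO as no toxicity.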
# TGFb inhibitor: inhibitors of TGF-b signaling | 410,000 compounds, 1.2% hits | HepG2 CAGA-GFP TGF-b/SMAD3 reporter, GFP fluorescence, 18 h; TGF-beta stimulated, 500 pg/mL final | AID 588855 | Potency, µM (doses to about 46.1 µM), hits mostly inhibitors; note: nearly all actives have a fitted effect of over 65% in size
#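 Using HEPG2 CAGA-GFP reporter cells at 1000 cells/well, we pinned test compounds, stimulated with recombinant TGF-beta (500 pg/mL final) and measured total well GFP after 18 h.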
# DT40 TDP1 CPT: DT40-hTDP1 cell growth loss with CPT; AID 686979; Potency, µM (top dose mostly 46.2 µM), hits mostly inhibitors; 420,000 compounds, 12% hits; chicken DT40 Tdp1-/-;hTDP1 cells + 20 nM CPT, ATP luminescence, 48 h; note: nearly all actives have a fitted effect of over 55% in size
#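 Chicken DT40 Tdp1-/- cells stably complemented with human TDP1 were seeded at 400 cells/well in medium containing 20 nM camptothecin, exposed to pin-transferred compounds, and grown at 37 °C for at least 48 hr. Viability was read as ATP luminescence.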
# A number is an active result; i = inactive; ? = inconclusive; nt = no result shown; [ ] = remark or other dose. In the library only some 18% were active in any assay of this set; here they are far more common. Unless noted, calls come from the whole dose curve; as a rule, active = well fitted curve in the direction sought with a large enough effect; inconclusive = small, poorly fitted or top-dose-only effect, or another doubt; inactive = no such curve, though single readings can be large; an effect the other way counts as inactive or inconclusive.
SMILES,DT40 TDP1 no CPT,TDP1 block,IL-1B inflam inh,HepG2 viability,TGFb inhibitor,DT40 TDP1 CPT
CCOC(=O)C1CCN(CC(O)COc2ccc(C(C)(C)C)cc2)CC1 (stereo not drawn),16µM,i,i,i,i,?
OC[C@@H]1CN(Cc2ccc3c(c2)OCO3)C[C@H](n2cnc3c(NC4CC4)ncnc32)O1,21µM,nt,i,i,i,?
CCOC(=O)c1cnc2c(ccc3ccccc32)c1Nc1cccc(OC)c1,26µM,i[12.3 µM],nt,i,i,?
CCc1cc2c(cc3c(=O)n(CC(=O)NCCc4ccc(OC)cc4OC)nc(CC)n32)s1,i,i,nt,i,?,i
CC(C)c1nc(SCC(=O)Nc2nc3c(s2)CCCC3)c2ccccc2n1,11µM,i,-63,i,i,18µM
Cc1[nH]nc2c1C(c1ccc(F)cc1)C(C#N)=C(N)O2 (stereo not drawn),i,i,i,i,i,i
O=C(Nc1cccc2ncccc12)c1ccc(Cl)cc1,i,i,i,i,i,i
O=C(Nc1ccccc1Sc1ccccc1)c1cnn2c1NC(=C1CC1)C=C2C(F)F,?,nt,nt,i,i,15.8µM
C/C(=N\Nc1nc2ccccc2s1)c1ccc(Br)s1,?,nt,-103.5,i,12.6µM,?
CCN(CC)C(=O)CSc1nc2cc3c(cc2c(=O)n1Cc1ccc(OC)cc1)OCO3,18µM,i,i,i,i,23µM
CSC(C(=O)c1cc2ccccc2o1)c1ccccc1 (stereo not drawn),?,i,i,i,i,i
COc1ccc(NCC(=O)N/N=C/C(C)c2ccccc2)cc1 (stereo not drawn),i,i,i,i,i,i
COc1cccc(CNS(=O)(=O)c2cc3c(cc2Cl)NC(=O)CO3)c1,i,nt,i,i,i,i
Cc1noc(C)c1C(=O)OCC(=O)NC1CCCCC1C (stereo not drawn),i,i,i,i,i,i
COc1ccc(S(=O)(=O)Nc2ccc3c(c2)OCCO3)cc1Cl,?,i,i,i,?,23µM
O=C(CCc1c[nH]c2ccccc12)NC(Cc1ccccc1)C(=O)O (stereo not drawn),i,nt,i,i,i,i
CCCc1ccc(OCC(O)CN2CCN(c3ccccn3)CC2)cc1 (stereo not drawn),i,i,i,i,i,?
CCC(CC)C(=O)N(C)c1c(C)nc2c(OCCOc3ccccc3)cccn12,13µM,nt,i,i,?,23µM
COc1ccc(CNC(=O)C[C@@H]2C[C@H]3c4cc(NC(=O)NC5CCCC5)ccc4O[C@H]3[C@H](CO)O2)cc1,13µM,nt,i,i,i,?
CCN(CC)CC(=O)Nc1ccc(Oc2ccc(NC(=O)CN(CC)CC)cc2)cc1,i,i,-58.0,i,i,i
Cc1nn(CC(=O)NC(C)c2ccccc2)c(=O)c2ccccc12 (stereo not drawn),i,i,i,i,i,i
CCc1ccc(NC(=O)CCC(=O)N2CCSc3ccccc32)cc1,?,nt,i,i,i,20.6µM
COC(=O)c1cccc(NC(=O)CC2C(=O)NCCN2C(=O)Nc2cc(C)cc(C)c2)c1 (stereo not drawn),i,i,-62,i,i,i
COCCNc1nc(NCc2cccc(Cl)c2)c2cnn(C)c2n1,15µM,i,nt,i,i,?
CCOC(=O)c1cccc(NS(=O)(=O)c2cc3c(cc2C)NC(=O)CO3)c1,18µM,i,nt,i,?,18µM
SMILES,DT40 TDP1 no CPT,TDP1 block,IL-1B inflam inh,HepG2 viability,TGFb inhibitor,DT40 TDP1 CPT
O=C(c1ccc(O)c(Br)c1)c1cc(Br)ccc1O,?,nt,i,i,?,?
COc1cccc(/C=C/C(=O)OCC(=O)c2ccc(Br)cc2)c1,i,nt,i,i,i,i
COc1ccc(NC(=O)CCS(=O)(=O)c2ccc3c(c2)n(C)c(=O)c(=O)n3C)cc1Cl,i,i,nt,i,nt,i
Cc1cc(C(=O)CSc2nc3ccccc3o2)c(C)n1C1CC1,14.6µM,i,?,i,i,20.6µM
COc1ccc(C(=O)NCc2nnc(SCC(=O)Nc3nc4ccc(C)cc4s3)o2)cc1OC,2.3µM,i,i,i,i,4.1µM
O=C(O)CC(NC(=O)C(c1ccccc1)c1ccccc1)c1cccc([N+](=O)[O-])c1 (stereo not drawn),i,i,i,i,i,i
COc1ccccc1NC(=S)N1CCN(c2nc(-c3ccccc3)cs2)CC1,16.4µM,i,i,i,i,18.4µM
CCSc1nc2c(c(=O)[nH]c(=O)n2C)n1Cc1ccc(Cl)cc1,?,i,i,i,i,?
O=C(NCCC1=CCCCC1)c1ccc(F)c(S(=O)(=O)N2CCOCC2)c1,?,i,i,i,i,i
COc1ccc(-c2cn3c(n2)sc2cc(C(=O)N4CCCCC4)ccc23)cc1,20.6µM,i,nt,i,i,?
CC(C)N(Cc1nc(-c2ccccc2)no1)C(=O)C1CCCCC1,?,i,i,i,i,?
CCc1ccccc1NC(=O)C1COc2ccccc2C1 (stereo not drawn),i,i,nt,i,i,i
CCOc1ccc(NC(=O)c2c(NCc3cccs3)sc3c2CCC(C)C3)cc1 (stereo not drawn),?,i,nt,i,?,?
Cc1ccc(S(=O)(=O)N2CCN(c3ncccn3)CC2)cc1C,?,nt,i,i,i,5.8µM
CC(=O)c1cccc(NC(=O)c2cc(-c3ccco3)nc3ccccc23)c1,18µM,nt,i,i,i,13µM
Cc1ccc(S(=O)(=O)N(CC(=O)N=Nc2c(O)[nH]c3ccccc23)c2cccc(C)c2)cc1,21µM,i,i,i,i,?
Cc1ccc(OCC(=O)Nc2ccc(O)c(-c3nc4cc(C)c(C)cc4o3)c2)cc1,1.6µM,nt,nt,i,i,?
Cc1nc2ccn(Cc3cccnc3)c(=O)c2cc1C(=O)Nc1ccc(F)cc1F,i,i,nt,i,?,i
COc1ccccc1N1CCN(C(=O)c2ccc3nc(-c4ccco4)c(-c4ccco4)nc3c2)CC1,21µM,i,?,i,i,?
COc1cccc(Cn2c(=O)c(-c3ccc(Cl)cc3)nc3cnc(N4CCN(C)CC4)nc32)c1,i,nt,nt,nt,nt,i
COc1ccc(S(=O)(=O)N2CCCCC2)cc1NC(=O)c1ccc(C)cc1,i,i,i,i,i,i
CCN(CC(=O)Nc1ccc(OC)cc1)C(=O)CSCc1c(C)noc1C,i,i,i,i,i,i
Cc1ccc2nc(SCC(=O)NCC3Cc4cccc(-c5nc(C)cnc5C)c4O3)[nH]c2c1 (stereo not drawn),i,nt,nt,nt,nt,i[9.04 µM]
Cc1ccc(NC(=O)C2CCN(c3ncnc4c3nc3n4CCCCC3)CC2)nc1,21µM,i,i,i,?,23µM

# High-throughput results deposited in PubChem by National Center for Advancing Translational Sciences (NCATS).
